Source: the supplement of paper PMC12632987

T1: USP38, Q8NB14
T1 chain: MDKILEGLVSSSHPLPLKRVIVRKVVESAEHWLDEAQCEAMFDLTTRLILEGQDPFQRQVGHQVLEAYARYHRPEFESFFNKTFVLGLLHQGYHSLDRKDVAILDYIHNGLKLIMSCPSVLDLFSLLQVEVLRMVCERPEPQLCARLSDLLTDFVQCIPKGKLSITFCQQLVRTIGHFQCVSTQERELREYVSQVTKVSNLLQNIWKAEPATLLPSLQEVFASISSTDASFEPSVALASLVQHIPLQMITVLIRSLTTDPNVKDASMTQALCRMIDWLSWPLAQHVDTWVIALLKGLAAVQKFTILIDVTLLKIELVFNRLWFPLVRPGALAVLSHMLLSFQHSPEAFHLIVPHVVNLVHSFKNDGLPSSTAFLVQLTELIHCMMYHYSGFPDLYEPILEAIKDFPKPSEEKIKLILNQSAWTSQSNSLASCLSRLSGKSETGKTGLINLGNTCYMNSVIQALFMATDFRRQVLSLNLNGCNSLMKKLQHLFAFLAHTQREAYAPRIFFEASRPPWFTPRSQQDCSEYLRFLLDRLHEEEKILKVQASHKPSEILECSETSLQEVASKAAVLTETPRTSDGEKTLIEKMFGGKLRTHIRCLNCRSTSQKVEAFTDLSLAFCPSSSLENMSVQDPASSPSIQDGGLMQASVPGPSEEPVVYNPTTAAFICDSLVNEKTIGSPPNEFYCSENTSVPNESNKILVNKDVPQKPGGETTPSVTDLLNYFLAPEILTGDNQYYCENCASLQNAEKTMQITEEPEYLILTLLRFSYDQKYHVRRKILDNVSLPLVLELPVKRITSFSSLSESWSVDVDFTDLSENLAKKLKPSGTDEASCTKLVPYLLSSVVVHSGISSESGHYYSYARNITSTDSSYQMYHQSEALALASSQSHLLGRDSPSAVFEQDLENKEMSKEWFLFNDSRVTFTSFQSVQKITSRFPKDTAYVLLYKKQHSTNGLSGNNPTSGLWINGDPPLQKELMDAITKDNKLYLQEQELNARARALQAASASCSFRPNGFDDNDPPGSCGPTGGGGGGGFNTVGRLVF

B1: usp_38_diff_out_1_101_8 (protein)
chain: LEEELEKALKEFNETIEKAMEAWKEIAKIYKELGNEEKAEKAERQLAALESYKKEHTKFIEELKKEDLESALELAKLSLKNAKSILKEAEERLKKAKALK
B2: usp_38_diff_out_18_31_437 (protein)
chain: SLREEAERVAEEARRLAEELKEKSKELKEAIKKGDKEKAEKLMEEMERLKEELGRAYLRLRDLAREDPSNRPLLKEVTKEANEAVDEYTEAEEAYFLFKA
B3: usp_38_diff_out_1_101_7 (protein)
chain: LEEELKKALEEFNETIDKAIKVYEEIAKLYKKMGKEEKAEKAERQRKALETWREDSTAFIEELAKEDLESALELAKLALENAKTILKEAEEELKKVKAEE
B4: usp_38_diff_out_1_101_6 (protein)
chain: IEKELKKALEEFNKTLDETIKVYEEIEKLYKEMGNEEKAERAQRQRDALETYRKDTTAFIEELYKEDPESALELAKLALENAKTILKEAEKELKEVKAEK
B5: usp_38_diff_out_18_28_431 (protein)
chain: AEAAIQAKIDAAEKEMDALIDEYVKVATEGFLALDESDKGEELEAAINELADAVGAAAAAVNEMRRNRDDPAAVDAQLAKFNAAKKKAKEKIKEIKKLLK
B6: usp_38_diff_out_18_31_441 (protein)
chain: SLRERGREVAERAREAIRRLRELAERLLEAIKEGKREEAEELAKEMDEELVELGRAYQELRDLAREDPSLRPLLKEVEEEANEAIDLYNKAMEELFLFKS
B7: usp_38_diff_out_18_31_442 (protein)
chain: SVVEEAKRVAKEALEAIEKLKKTIDELKKAIGKDPKKAEELLKKARELLKKFSELYLRLRDLRRQAPEQIRPLLEELEKKADEAIDKYEEAETAYFLAKA
B8: usp_38_diff_out_18_28_433 (protein)
chain: SLEANRALIAKYEAEADALIDEATKAATEGFLKYHENPDDEKLLEAINKLMDAVGKAAAAVRRMREHIHDPEAVAKYAKEFEKAKKEAEEKLKELKKLIK
B9: usp_38_diff_out_18_28_432 (protein)
chain: EEEEIKKLIEEAEKKMDELIDEYVKISTEGFLKINESDKGEELLEAINELADEVGKAAKAVNEMRKNRNDKEKVEEYLKKFEEAYKKAKEKIEEIKKLIE
B10: usp_38_diff_out_18_30_435 (protein)
chain: EEEDEETQKFIDEELRKILAESTEELAREVRRRLPDSPEAREIAELLEEASRLIKEGTPEALKKALEKLERALELLKKNPQAPDRLLTATAGMIEVLKEL
B11: usp_38_diff_out_18_31_440 (protein)
chain: SLRERAERVREELERAAERMKRLAEELKEAIKAGDRERAERLMEEMDREMERLGRAYLELRDLAREDPSLRPLLKEAERRANEAVDAYTEAATAYHLFKA
B12: usp_38_diff_out_1_101_12 (protein)
chain: LEAELAKAREAFRAAVAEVEAVLEEAEALAKAAGDAARAARWARQLAAVRAWRADLERTLEEIAAQDLESALELAKAALENAKTLLAEAKAELAAYKAKL
B13: usp_38_diff_out_1_101_11 (protein)
chain: LEAELAAARAEFDAAAADLLAAARAALAEVKALGDAAAAARFARYLAAYESFIADTRRTADEIAEQDKESAIEFLKAATENLRTLKEEVEAELARIKAKL
B14: usp_38_diff_out_1_101_4 (protein)
chain: MEERLEKAKKEIEEALEEIIKIYEETAKAAKAAGDEALAERWKRFAEAMRTYRESLERTLEELREQDLESALAFAEAALEVTKSLLKEAKEEAEKAKKAL
B15: usp_38_diff_out_18_30_434 (protein)
chain: EEEDEETEEYIRNKLLEFTAESTRDLAERVRRRLPDSPRAREIARLLEEASELLKKRTPEALEEAARLLERALELAEADPRATDRLLTSLRGLLTVVKEL
B16: usp_38_diff_out_18_30_436 (protein)
chain: SAEDEETERYIREALRKATAESLRELAERLERRLPDSPEAREIVALVREAARLLEEGTPEALAQAAALLRRALALLEADPRATDRELTALRGLLVVVEEL

Biological target: T1, USP38, Q8NB14
Experiment: median log2 fold change of GCK-ALFA target abundance (FLAG IP / Myc IP barcode read proportion) (log2 ratio); each designed protein is fused to an ALFA-tag nanobody in HEK293 cells to bring the named protein to FLAG-tagged glucokinase (GCK); Myc marks an untargeted standard; higher = target protein stabilised (more abundant)
Conditions: target protein: 3xFLAG-MCP-GCK-ALFA reporter; HEK293 landing pad (RPLP)
How it was run: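 HEK293 landing-pad cells received a recombined binder library fused to the ALFA nanobody and were induced with 2 μg mL^−1 doxycycline, then transfected with a plasmid encoding a FLAG-tagged target and a Myc-tagged standard. Lysates were collected after 48 h for anti-FLAG and anti-Myc immunoprecipitation, and the circular RNA barcodes were reverse transcribed, amplified and sequenced. Target abundance for each binder is the median log2 ratio of FLAG to Myc barcode read proportions. Barcodes had to reach a proportion of at least 10^−7 in both replicates, each binder needed at least 3 barcodes per replicate, a pseudocount of 10^−6 was applied, and the two replicates were pooled.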

Row | Binder | median log2 fold change
1 | B1 | 0.118
2 | B2 | -1.39
3 | B3 | -0.366
4 | B4 | -0.129
5 | B5 | -0.437
6 | B6 | -0.642
7 | B7 | -0.788
8 | B8 | 0.116
9 | B9 | -0.257
10 | B10 | 0.231
11 | B11 | -0.671
12 | B12 | -0.00433
13 | B13 | -0.315
14 | B14 | -0.644
15 | B15 | -0.134
16 | B16 | 0.0576
